According to PubChem BioAssay (NCI):
Compounds without any hit were thinned out: in the full panel of roughly 79,000, 15% have a hit. No stated cut-off is given here; in the data, active means growth inhibition above about 70%; inactive means the rest.

Key:
[1] = NCI Yeast Anticancer Drug Screen. Data for the rad50 strain (AID 155);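 further: 0% = growth of vehicle-only cultures of the same strain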; settings: S. cerevisiae rad50 strain growth inhibition; at 50.0 µM; active compounds read high
Procedure, shortened: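 Inhibition values express reduced yeast growth in compound-treated cultures relative to vehicle-treated controls.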

[2] = NCI Yeast Anticancer Drug Screen. Data for the mec2-1 strain (AID 157); settings: S. cerevisiae mec2-1 strain, at 50.0 µM, active compounds read high
Procedure, shortened: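 Cells of the genetically defined mec2-1 yeast strain are incubated with test compound. Inhibition of growth is calculated against vehicle-treated controls.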

[3] = NCI Yeast Anticancer Drug Screen. Data for the sgs1 mgt1 strain (AID 161);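 further: 0% = growth of cultures given vehicle only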; settings: S. cerevisiae sgs1 mgt1 strain, at 50.0 µM, active compounds read high
Procedure, shortened: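 Inhibition of yeast growth, normalised to vehicle-treated controls, is reported for a strain bearing genetic alterations in DNA damage repair.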

[4] = NCI Yeast Anticancer Drug Screen. Data for the cln2 rad14 strain (AID 165);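 further: 0% = growth equal to vehicle treated cultures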; settings: S. cerevisiae cln2 rad14 strain, at 50.0 µM, active compounds read high
Procedure, shortened: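 The screen exposed genetically defined yeast (cln2 rad14) to test compounds and scored growth inhibition relative to vehicle-treated controls.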

[5] = NCI Yeast Anticancer Drug Screen. Data for the bub3 strain (AID 167); settings: S. cerevisiae bub3 mutant strain, at 50.0 µM, active compounds read high
Procedure, shortened: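 Steps: expose the mutant yeast strain to compound; grow alongside vehicle-treated cultures; measure growth; express inhibition against the vehicle cultures.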

[6] = NCI Yeast Anticancer Drug Screen. Data for the mlh1 rad18 strain (AID 175); settings: S. cerevisiae mlh1 rad18 strain growth inhibition; at 50.0 µM; active compounds read high
Procedure, shortened: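 Compound-treated yeast growth, normalised to vehicle controls. Strain bears defined DNA repair mutations.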

Measured: growth inhibition

Nc1ncn[nH]1
inactive: [1] -5.05% | [2] 11.7% | [3] -7.75% | [4] 7.9% | [5] 18.6% | [6] -3.25%

O=[N+]([O-])c1ccc(CI)cc1
inactive: [1] 5.65% | [2] 34.2% | [3] 36.6% | [4] -3.55% | [5] 13.4% | [6] 23.3%

C/C(CC(C)(C)N1CC1)=N\N
inactive: [1] -19.7% | [2] -12.8% | [3] -7.75% | [4] -20.1% | [5] -7.95% | [6] -8.95%

CCCC(C)SP(=S)(SC(C)CCC)SC(C)CCC (stereo not given)
inactive: [1] 4.1% | [2] -11.3% | [3] -1.9% | [4] -43.3% | [5] 2.85% | [6] 19.6%

C[C@]12CC[C@H]3[C@@H](CC=C4C=C(P(=O)(O)O)CC[C@@]43C)[C@@H]1CC[C@@H]2O
inactive: [1] -8.1% | [2] 5.2% | [3] -8.55% | [4] -56.3% | [5] -12.9% | [6] -10.1%

O=P(N1CCCCCC1)(N1CC1)N1CC1
inactive: [1] -2.15% | [2] 11% | [3] -11.4% | [4] 3.95% | [5] -3.25% | [6] 6.35%

CC([OH2+])CNCCN.CC([OH2+])CNCCN.O=[N+]([O-])[O-].[Cu+2] (stereo not given)
inactive: [1] -10.1% | [2] -8.95% | [3] 5.25% | [4] -39.6% | [5] -0.7% | [6] 0.2%

O=C(CC(=O)C(F)(F)F)c1ccco1.[Fe]
inactive: [1] 32.6% | [2] 21.3% | [3] 0.5% | [4] 6.9% | [5] 6.55% | [6] 14.7%

CNC(=O)N1CN(c2ccccc2)C2(CCN(CCCC3(c4ccc(F)cc4)OCCO3)CC2)C1=O
inactive: [1] -16% | [2] -9.5% | [3] -4.4% | [4] -8.8% | [5] 8.3% | [6] 1.05%

CC1N=C(c2ccccc2)C2(c3ccccc3)C(C)N12 (stereo not given)
inactive: [1] -7% | [2] 6.8% | [3] -7.7% | [4] -29.2% | [5] -10.3% | [6] 5.85%

CCC1([N+](=O)[O-])COP(=O)(NCc2ccncc2)OC1 (stereo not given)
inactive: [1] 8.4% | [2] -8.4% | [3] -5.95% | [4] 10.6% | [5] -5.6% | [6] 12.3%

COc1ccc(N=NC(=O)NC(CC(C)C)C(=O)NC(C)C(=O)O)cc1 (stereo not given)
inactive: [1] -11.8% | [2] -26.4% | [3] -8.5% | [4] -19.6% | [5] -31.4% | [6] 5.15%

COc1ccc2c(c1)CC1N(C)CCC13CCCCC23 (stereo not given)
inactive: [1] 41.8% | [2] 19.5% | [3] -1.2% | [4] 2.1% | [5] -11.4% | [6] -70.4%

CC(C)=CC1CC(=[N+]=[N-])C(=O)C1(C)C (stereo not given)
inactive: [1] 33.5% | [2] 7.1% | [3] 17% | [4] 16.9% | [5] 4.05% | [6] 28.6%

O=C(Nc1ccccc1)N(C1=NCC(CI)S1)c1ccc(F)cc1F (stereo not given)
inactive: [1] 18.3% | [2] 6.75% | [3] -6.95% | [4] 7.7% | [5] 2.95% | [6] -40.1%

CC(=O)N(N=O)c1cc(Cl)ccc1Cl
inactive: [1] -2.75% | [2] -11.1% | [3] 3.15% | [4] -2.15% | [5] -5.5% | [6] -1.45%

c1cc2c(cc1NC1=NCCO1)OCO2
inactive: [1] -23.2% | [2] -18.8% | [3] -3.65% | [4] 0.7% | [5] -13.8% | [6] -25.2%

C=C1CC2C3CC=C4CC(OC(C)=O)CCC4(C)C3CCC2(C)C1=O (stereo not given)
inactive: [1] 31.7% | [2] 13.8% | [3] 6.15% | [4] 0.55% | [5] 15.8% | [6] 15.7%

O=[N+]([O-])C(CO)CCCC(CO)[N+](=O)[O-] (stereo not given)
inactive: [1] 11.7% | [2] -6% | [3] 5.65% | [4] -37.1% | [5] -20.4% | [6] 11.4%

NCCCN1CCN(c2ccccc2)CC1
inactive: [1] -0.45% | [2] -30.2% | [3] -12.6% | [4] 26% | [5] -28.6% | [6] -39.5%

O=C1CC2(CCNCC2)C(=O)N1N1CCCCC1
inactive: [1] -2.5% | [2] 12% | [3] 5.9% | [4] 7.15% | [5] 1.45% | [6] 5.4%

c1ccc(C[N+]23CN4CN(CN(C4)C2)C3)cc1
inactive: [1] 9.5% | [2] -20% | [3] -7.6% | [4] 8.65% | [5] -18.2% | [6] -6.5%

CCCCS(=O)CCC(N)P(=O)(O)O (stereo not given)
inactive: [1] -50.6% | [2] -54% | [3] -52.8% | [4] -9.9% | [5] 1% | [6] -38.2%

CP(C)(=S)P(C)(C)=S
inactive: [1] 10.8% | [2] 6.05% | [3] 14.6% | [4] -9.1% | [5] 3.05% | [6] -18.5%

COc1cc2c(cc1OC)C13CCN4CC5CCOC6CC(=O)N2C1C6C5CC43 (stereo not given)
inactive: [1] 8.6% | [2] 6.35% | [3] 21.6% | [4] 10.2% | [5] -7.5% | [6] -72.3%

Nc1cccc(SC2CC(=O)N(c3ccc(Cl)cc3C(=O)c3ccccc3)C2=O)c1 (stereo not given)
inactive: [1] 16.6% | [2] -4.6% | [3] 34.2% | [4] 26.4% | [5] 19.9% | [6] 22.9%

CCCCCCCCCCC(C(=O)c1ccccc1)N1CCOCC1 (stereo not given)
inactive: [1] -14.7% | [2] -2.95% | [3] 10.9% | [4] -8.3% | [5] 3.85% | [6] -8.4%

CCCCCCCCCCCCCC(=O)O.[Pb]
inactive: [1] -4.8% | [2] 7.35% | [3] -5.9% | [4] -0.65% | [5] -12.7% | [6] 5%

CC1(C[N+](C)(C)C)COC(C)(C)O1 (stereo not given)
inactive: [1] -3.95% | [2] 11.6% | [3] 5.25% | [4] -2.85% | [5] 5.3% | [6] 3.95%

C[C@]12CC[C@@H](OC(=O)N(CCCl)N=O)C[C@@H]1CC[C@@H]1[C@@H]2CC[C@]2(C)C(=O)CC[C@@H]12
inactive: [1] 1.55% | [2] -3.4% | [3] 26.5% | [4] -0.75% | [5] 13.2% | [6] 59.9%

CNC(=O)Oc1cccc(N)c1
inactive: [1] 5.35% | [2] -1.1% | [3] 5.85% | [4] 7.3% | [5] -22.1% | [6] -0.05%

CC1=CC23C(COC(=O)C24CO4)C(C(=O)O)=CC3C1C (stereo not given)
inactive: [1] -22.8% | [2] -19.7% | [3] -13.3% | [4] 27% | [5] -8.95% | [6] -5.7%

CCCCCCCC(=O)[O][Pb]([CH2]C)([CH2]C)[CH2]C
inactive: [1] -7.8% | [2] -29.2% | [3] 1.95% | [4] -1.5% | [5] 0% | [6] -21.3%

CC1(C)CCC[N+]1(C)CCC(C(N)=O)(c1ccccc1)c1ccccc1 (stereo not given)
inactive: [1] 12.7% | [2] 5.3% | [3] 6.6% | [4] 4.45% | [5] 8.8% | [6] 3.35%

CCC1CN1P1(=O)OCC(C)(N)CO1 (stereo not given)
inactive: [1] -9.45% | [2] 0.7% | [3] -7.35% | [4] 42.6% | [5] -29.1% | [6] -10.6%

NC(c1ccccc1)C(Cl)c1ccccc1 (stereo not given)
inactive: [1] -6.9% | [2] -54.3% | [3] 3.15% | [4] -20.8% | [5] 14.9% | [6] -7.55%

N#CCCc1ccccc1
inactive: [1] -2.25% | [2] -7.95% | [3] -1.95% | [4] -12.8% | [5] -1.1% | [6] 0.65%

C/C(=N\N=C(N)N)C(CN(C)C)C(c1ccccc1)c1c(O)c2ccccc2oc1=O (stereo not given)
inactive: [1] 25.6% | [2] 23.4% | [3] -4.45% | [4] 13.8% | [5] -1.5% | [6] 16.8%

COc1ccc(CCN)cc1OC
inactive: [1] 37.5% | [2] 9.9% | [3] 23% | [4] -82% | [5] -5.05% | [6] -24.2%

CC1(C)CN=C(Nc2ccc(Cl)cc2)S1
inactive: [1] 13.9% | [2] 1.45% | [3] -12.1% | [4] 13.5% | [5] -10.7% | [6] -31.2%
